Among all 310,000 compounds or so, about 14,000 (4.5%) showed an effect of 50% or more. The effect is printed as a negative number. The list comes from a sample in which strong results are over-represented; it also holds similar structures and randomly drawn compounds.
Target: human ether-à-go-go-related gene (hERG) potassium channel (human, UniProt Q12809)
Experiment: primary screen, population patch clamp on CHO cells stably expressing hERG; higher = less effect of the substance
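Further: peak tail current of the secondary pulse compared with the same well before compound.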

Sequence of human ether-à-go-go-related gene (hERG) potassium channel (Q12809 whole entry, looked up): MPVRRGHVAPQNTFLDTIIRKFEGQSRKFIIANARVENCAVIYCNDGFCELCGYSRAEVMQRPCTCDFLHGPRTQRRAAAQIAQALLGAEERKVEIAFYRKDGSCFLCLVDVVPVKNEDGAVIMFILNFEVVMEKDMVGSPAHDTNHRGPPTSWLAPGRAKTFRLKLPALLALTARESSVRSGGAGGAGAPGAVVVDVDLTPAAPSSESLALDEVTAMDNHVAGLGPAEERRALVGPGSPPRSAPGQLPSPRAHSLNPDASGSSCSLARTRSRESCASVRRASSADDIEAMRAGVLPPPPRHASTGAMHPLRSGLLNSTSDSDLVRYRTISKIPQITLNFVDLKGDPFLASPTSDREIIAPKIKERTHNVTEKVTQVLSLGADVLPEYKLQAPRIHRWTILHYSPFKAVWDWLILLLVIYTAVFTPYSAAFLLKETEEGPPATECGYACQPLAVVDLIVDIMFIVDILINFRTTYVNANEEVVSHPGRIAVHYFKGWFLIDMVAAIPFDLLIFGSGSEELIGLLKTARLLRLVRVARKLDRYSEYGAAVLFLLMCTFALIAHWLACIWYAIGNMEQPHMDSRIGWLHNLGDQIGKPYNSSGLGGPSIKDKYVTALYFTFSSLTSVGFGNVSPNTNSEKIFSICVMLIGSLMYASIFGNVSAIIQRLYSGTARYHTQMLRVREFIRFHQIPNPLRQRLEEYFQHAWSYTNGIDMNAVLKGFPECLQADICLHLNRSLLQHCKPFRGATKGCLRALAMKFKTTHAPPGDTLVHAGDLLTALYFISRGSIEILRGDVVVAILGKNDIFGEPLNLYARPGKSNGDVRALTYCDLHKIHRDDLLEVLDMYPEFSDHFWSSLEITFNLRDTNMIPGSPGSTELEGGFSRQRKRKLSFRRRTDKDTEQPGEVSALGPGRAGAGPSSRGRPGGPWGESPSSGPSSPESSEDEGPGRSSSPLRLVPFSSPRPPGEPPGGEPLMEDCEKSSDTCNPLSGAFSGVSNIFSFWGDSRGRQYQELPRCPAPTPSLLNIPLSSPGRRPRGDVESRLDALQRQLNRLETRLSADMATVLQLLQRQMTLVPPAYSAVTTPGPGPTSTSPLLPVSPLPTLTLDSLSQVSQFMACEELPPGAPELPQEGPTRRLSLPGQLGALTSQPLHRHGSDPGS

Row | Compound | hERG current change (%, negative = inhibition) at 10uM [%]
1 | Cc1sc(NC(=O)c2sc3nc4c(C)cccc4cc3c2N)c(C#N)c1C | 8.29
2 | CCCCN(CC)CCCNC(=O)C1c2ccccc2C(=O)N(C)C1c1cn(C)c2ccccc12 (stereo not drawn) | -72.7
3 | CCCCNC(=O)N1CCN(c2ncccn2)CC1 | 3.43
4 | COc1ccc(-n2cc(-c3ccccc3)c3c(N4CCOCC4)ncnc32)cc1 | 22.5
5 | C[C@@H](CN1C2=NC[C@H](Cc3ccccc3)N2C[C@H]1Cc1ccc(O)cc1)NC(=O)CCC1CCCCC1 | -71.2
6 | CCOC(=O)N1CCN(C(=O)C(CC(C)C)NS(=O)(=O)c2ccc3c(c2)oc(=O)n3C)CC1 (stereo not drawn) | -12.4
7 | CC1(C)CC(NC(=O)c2ccc(-c3ccc([N+](=O)[O-])cc3)o2)CC(C)(C)N1 | -49
8 | COc1cccc(CNC(=O)CSc2ccc(-c3ccco3)nn2)c1 | 2.15
9 | CCOc1cccc(CN2CCC(n3nccc3NC(=O)CCCc3ccccc3)CC2)c1 | -27.5
10 | CCOC(=O)c1nc(C)sc1-c1ccnn1S(=O)(=O)c1cccc(Cl)c1 | -22.5
11 | c1ccc(-c2ccc(SCc3cccnc3)nn2)nc1 | 8.9
12 | O=S(=O)(c1ccc(NC(=S)Nc2ccc3c(c2)OCO3)cc1)N1CCOCC1 | 13.1
13 | O=C(/C=C/c1ccccc1[N+](=O)[O-])Nc1ccccc1 | 10.1
14 | COc1ccc(N2CC(NC(=O)N3CCN(C(=O)c4ccco4)CC3)CC2=O)cc1OC (stereo not drawn) | 5.5
15 | Cc1oc(-c2cc(F)ccc2F)nc1CN1CCN(c2ncnc3ccccc23)CC1 | -43.6
16 | O=[N+]([O-])c1ccccc1S(=O)(=O)N1CCN(Cc2ccccc2)CC1 | -34.6
17 | CCOc1ccc(N(CC(=O)Nc2ccccc2C(=O)N2CCOCC2)S(=O)(=O)c2ccc(F)cc2)cc1 | -30.5
18 | CCOc1ccccc1CN1CCC(O)CC1 | 12.1
19 | CCc1ccc(OCC(=O)OCC(=O)c2c(N)n(C)c(=O)n(C)c2=O)cc1 | 10.2
20 | Cc1cc(Cl)ccc1NC(=S)NCCc1ccc(S(N)(=O)=O)cc1 | -16.1
21 | CN(C(=S)Nc1ccc(F)cc1)C(c1ccccc1)c1ccccc1 | 11.1
22 | CCOc1ccc(-n2ccnc(SCC(=O)Nc3ccc(OC)cc3OC)c2=O)cc1 | 9.58
23 | O=C(N/N=C/c1coc2ccc(Cl)cc2c1=O)c1ccncc1 | 6.28
24 | CCOc1ccccc1C(=O)NC1CC2CCCC(C1)N2Cc1ccc(C)cc1 (stereo not drawn) | -65.2
25 | CCCc1nn2c(=O)cc(CSCC(=O)Nc3ccccc3OC)nc2s1 | 14.8
26 | O=C(Nc1ccc(Cl)cc1)c1cccc(S(=O)(=O)Nc2ccccn2)c1 | -6.23
27 | N/C(=N\OC(=O)COc1ccc2ccccc2c1)c1ccccn1 | -1.39

Row | Compound | hERG current change (%, negative = inhibition) at 10uM [%]
28 | Cc1nn(-c2ccccc2)c(N2CCCC2)c1C=O | 2.49
29 | CC(C)[C@@H](C(=O)NCc1ccco1)N1C(=O)N2CCc3c([nH]c4ccccc34)[C@@]2(C)C1=O | -15.6
30 | O=C(CSc1ccc2ccccc2c1)NC1CCCc2ccccc21 (stereo not drawn) | 8.2
31 | COCCn1c(SCC(=O)Nc2sc(C)c(C)c2C#N)nnc1-c1ccc(OC)cc1 | -52.1
32 | CCN1CCN(c2oc(/C=C/c3ccccc3)nc2C#N)CC1 | -63.1
33 | O=C(CN1CCC(C(=O)c2ccc3c(c2)OCCO3)CC1)Nc1ccccc1F | -0.724
34 | CCN1CCC[C@H]1CNC(=O)c1c(OC)ccc(Br)c1OC.Cl | -12.2
35 | CCn1c(C)cc(C(=O)CSc2nnnn2C2CCCC2)c1C | -53.5
36 | CCc1cc(=O)[nH]c(SCCCF)n1 | -50.2
37 | CC(=O)Nc1ccc(S(=O)(=O)N2CCCN(S(=O)(=O)c3ccc(C)cc3)CC2)cc1 | -72.8
38 | O=C(NCCc1ccccc1)c1cccnc1 | 7.59
39 | CCCCC(c1nnnn1C1CCCC1)N1CCN(C2CCCCC2)CC1 (stereo not drawn) | -69.8
40 | O=C(CSc1nc2cc(C(=O)O)ccc2c(=O)n1-c1ccc(F)cc1)Nc1ccc(F)c(F)c1F | 1.54
41 | CCOC(=O)C1CCN(C(=O)/C=C/c2ccccc2)CC1 | -16.8
42 | CN(C)CCn1c(=O)n(Cc2ccccc2)c(=O)c2c3c(sc21)CCCCC3 | -3.31
43 | CCN(CC)c1ccc(N2C(=NC(=O)C3CCCO3)SC3CS(=O)(=O)CC32)cc1 (stereo not drawn) | 3.6
44 | Cc1cc(C)c(OC2(c3ccccc3)OC(=O)c3ccccc32)c(C)c1 (stereo not drawn) | -5.57
45 | O=C(Nc1ccc(F)c(Cl)c1)C1CCCN(c2cnccn2)C1 (stereo not drawn) | -24.9
46 | CC(=O)c1ccc(C(=O)N(CCN(C)C)c2nc3c(Cl)cccc3s2)cc1.Cl | -48.6
47 | CCOc1ccc(N(CC(=O)Nc2ccccc2C(=O)N2CCCC2)S(C)(=O)=O)cc1 | 2.43
48 | CCC(=O)Nc1ccccc1C(=O)OCc1ccc(C(=O)c2ccccc2)cc1 | -16.1
49 | Cc1cccc(C)c1OCCCCN1CCCCC1.O=C(O)C(=O)O | -11.8
50 | CCOC(=O)C1CCCN(c2nc3c(C)cccn3c(=O)c2/C=C(\C#N)C(=O)NCc2ccco2)C1 (stereo not drawn) | -49.7
51 | Cc1ccc(-c2noc(CCC(=O)NCCN3CCOCC3)n2)cc1 | 4.65
52 | O=C(Nc1ccccc1)N1CCCN(c2ccc(C(F)(F)F)cc2[N+](=O)[O-])CC1 | -39.9
53 | O=c1c2ccccc2nc2n1C(CBr)CS2 (stereo not drawn) | 15.6
54 | COc1ccccc1-c1cnn2c(N3CCOCC3)cc(C)nc12 | 23.9

From PMC4336329 (PLoS ONE, 2015)
